The results in this text go back to PubChem BioAssay (NCI).

SMILES strings stand for the structures. The panel holds about 83,000 compounds, 20% with a hit somewhere; the sample as a whole holds those more often.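 Plates (96-well) were seeded with cells, treated with compound at one concentration, and incubated for 48 hours before percent growth was determined.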 Active and inactive are the calls of the source.

This assay has as its system NCI-H23 lung. The experiment in a line: NCI-60 one-dose screen, 48 h (100 = growth as untreated, 0 = no growth, -100 = all killed). Conditions: 10 µM. On the procedure: Growth inhibition of the NCI-H23 human Non-Small Cell Lung tumor cell line is measured as a screen for anti-cancer activity. Cells are grown in 96 well plates and exposed to the test compound for 48 hours. Compounds are tested at a single concentration, which is 10^-5 M for most compounds. The reported endpoint is percent growth (GI% or GIPRCNT), where numbers from 0 - 100% represent growth inhibition, and numbers from -100% - 0 represent cell death. For example, a value of 40 represents 60% growth inhibition. A value of 0 means no net growth occurred over the course of the experiment. A value of -40 indicates 40% of cells at the beginning of the experiment died by the end of the experiment. A value of -100 means all cells are dead at the end of the experiment.
NCI-60 Human Tumor Cell Lines Screen was performed using the standard one-dose NCI protocol, which is described in more detail at https://dtp.cancer.gov/discovery_development/nci-60/default.htm.
Compounds with GIPRCNT values below 10 were considered active. Activity score was based on GIPRCNT using the following formula: […]
Score is 0 for GIPRCNT values of 100 or above, 50 for GIPRCNT values of 0, and 100 for GIPRCNT values of -100.
For `COc1cccc2c1C(=O)c1c(O)c3c(c(O)c1C2=O)C[C@@](O)(C(=O)COC(=O)c1cccnc1)C[C@@H]3OC1CC(N)C(O)C(C)O1` (stereo not given in full), the growth was -24.7% (active).
For the molecule `CC1(C)CC(OCCCC[P+](c2ccccc2)(c2ccccc2)c2ccccc2)CC(C)(C)N1O`, the growth is 4.57% (active).
Take `CCCOCC(O)CNCCN` (stereo not given): the growth is 109% (inactive).
For `COc1ccc(C2C=C(c3ccc(OC)c(OC)c3)N=C3SC=CN32)c(Br)c1` (stereo not given), the growth is 89.3% (inactive).
As to `CCCCCCCCCCCCCCCCn1cc[n+](C)c1`, the growth is -51.9% (active).
As for `c1ccc(C2CCCCC2)c(OCCCCCN2CCNCC2)c1`, the growth is 71.2% (inactive).
Turning to `COc1cc(-c2cc(/C=C/C(C)=O)[nH]n2)cc(OC)c1OC`, the growth was 87.7% (inactive).
Take `CCOC(=O)c1ccc(NC(=O)Nc2nncs2)cc1`: the growth was 21.9% (inactive).
To `COc1cc2c3c(cccc3c1)C(=O)N(CCN1CCCC1)C2=O` belongs 32.5% (inactive); to `CCCCn1c(=O)[nH]c(N)c(C(c2ccc(Cl)cc2)c2c(N)[nH]c(=O)n(CCCC)c2=O)c1=O`, 53.9% (inactive); to `CC(=O)O[C@H]1CC[C@@]2(C)[C@@H](CC[C@@H]3[C@@H]2CC[C@]2(C)C=C(C=O)C[C@@H]32)C1`, 73.6% (inactive).
As for `CCCCCc1cc[n+](CC(=O)c2ccc(Cl)cc2)cc1`, the figure is 81.5% (inactive); as for `N#C/C(=C/c1cc([N+](=O)[O-])ccc1Cl)C(N)=O`, 98.4% (inactive).
For `Cc1cc(C)c(/C=C2\C(=O)Nc3ccc(NC(=O)CCCCCCC(=O)NO)cc32)[nH]1`, the growth was 52.4% (inactive).
With `COc1ccc(-c2cn[nH]c2-c2cc(OC)c(OC)c(OC)c2)cc1`, the growth is 27.8% (inactive).
As for `CCOc1ccc2c(c1)CC[C@@H]1[C@@H]2CC[C@]2(C)[C@@H](O)[C@@H](O)C[C@@H]12`, the growth was 106% (inactive).
For the molecule `COc1ccc(Cn2cc3c(c2-c2ccccc2)CC(C)(C)c2cnoc2-3)cc1`, the growth is 34.4% (inactive).
`Nc1ncncc1-c1ccc(F)cc1`: the growth was 108% (inactive).
In the case of `Cc1ccc(S(=O)(=O)N2CCc3ccccc3CC2)cc1`, the growth was 54.5% (inactive).
As for `O=[N+]([O-])c1ccc(Br)o1`, the figure is 94.4% (inactive); as for `CNC(=O)c1cc(Oc2ccc(NC(=O)Nc3ccc(Cl)c(OC(C)C)c3)c(F)c2)ccn1`, 28.1% (inactive); as for `CC1(C)CC(=O)c2c(nc3ccc(Cl)cc3c2-c2ccccc2)C1`, 89.9% (inactive).
As for `O=C(N/N=c1/ccoc2cccnc12)N1CCN(c2ncccn2)CC1`, the growth is 26.4% (inactive).
In the case of `CCCCCCOc1ccc(/C=C/C(=O)c2ccc(B(O)O)cc2)cc1`, the growth is 76.2% (inactive).
As to `COc1cc(CSc2nc3ccc(Cl)cc3c(=O)n2Cc2ccccc2)cc(OC)c1OC`, the growth was 25% (inactive).
Consider `COc1cc(C2CC(=O)Nc3c2c(C)nn3-c2nc3ccccc3[nH]2)cc(OC)c1O` (stereo not given), for which the growth is 36.8% (inactive).
For the molecule `O=C(Nc1cccc([N+](=O)[O-])c1)NN1CCCCCC1`, the growth is 105% (inactive).
As for `O=C(NC1CCN(Cc2ccccc2)CC1)c1cc(-c2ccncc2)nc2ccc(Cl)cc12`, the figure is 38.3% (inactive).
In the case of `Cn1cnc([N+](=O)[O-])c1Sc1nnc(-c2ccccc2)c(-c2ccccc2)n1`, the growth was 79.5% (inactive).
As to `Cc1ncc([N+](=O)[O-])n1CCOc1ccc(C(=O)/C=C/c2ccc(C(F)(F)F)cc2)cc1`, the growth was 88% (inactive).
Consider `COc1ccc(-c2nnc(N3CCN(C(=O)CN4CCN(c5ccc(Cl)cc5)CC4)CC3)nc2-c2ccc(OC)cc2)cc1`, for which the growth was 68.1% (inactive).
For `CCn1nc(-c2ccccn2)c2cccnc2c1=S`, the growth was 36.8% (inactive).
With `C#C[C@]1(O)CC[C@H]2[C@@H]3CC[C@H]4CC(F)(F)CC[C@]4(C)[C@H]3CC[C@@]21C`, the growth is 95.5% (inactive).
On to `CC1(C)CCc2cc(-c3ccn(S(=O)(=O)c4ccc(Cl)cc4)n3)ccc2O1`, for which the growth was 65.5% (inactive).
For `Nc1ccc(Sc2ccc3c4c2cccc4c(=O)n2c4ccccc4nc32)cc1`, the growth was 37.5% (inactive).
Turning to `O=c1ccc2nc(-c3ccccc3)nn(-c3ccccc3)c-2c1`, the growth is 54.4% (inactive).
In the case of `COc1ccc(-c2nnc(COc3ccc(NC(=O)Nc4cccc(C(F)(F)F)c4)cc3F)o2)cc1`, the growth is 56.6% (inactive).
In the case of `Cc1cc(C(C)(C)CC(C)(C)C)ccc1OCCOCC[N+](C)(C)Cc1ccccc1`, the growth is -20% (active).
As for `CC(=O)N(O)c1ccc(/C=C/c2ccccc2)cc1`, the growth is 31% (inactive).
As for `O=C(COc1ccc(-c2nc3ccccc3[nH]2)cc1)N=Nc1c(O)[nH]c2ccccc12`, the figure is 106% (inactive).
